Screens deposited in PubChem BioAssay by National Center for Advancing Translational Sciences (NCATS).
HCMV inh: blocks human cytomegalovirus replication; activity change, negative = inhibition, % at 57.5 µM; HFF cells, HCMV-luciferase reporter, 72 h; hits give low values; 410,000 compounds, 4.5% hits; in the data active = activity change below about -60%; inconclusive = no clear call, values can overlap the other calls; inactive = above about -39%; also: % is scaled to controls: 0 for no effect and ±100 for the full control effect
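Two-dose cell screen: HFF monolayers treated with compounds and infected with luciferase-expressing HCMV at 1 PFU/cell, 72 h at 37C, then lysed for luciferase measurement.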
Pf growth 48h: P. falciparum growth inhibition at 48 hours (one generation); P. falciparum luciferase growth in erythrocytes, 48 h; Potency, µM (top dose mostly 28.7 µM), for the others: top-dose activity change, negative = inhibition, usual class: inhibitors; 310,000 compounds, 5.9% hits; also: potency is read from the fitted curve at half-maximal effect; % is scaled to controls: 0 for no effect and ±100 for the full control effect
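Compounds are pin-transferred into medium, infected erythrocytes (2% hematocrit, 0.1% parasitemia final) are added, and plates sit one parasite generation at 37 C in 5% CO2. Detection reagent is then added and luminescence measured.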
SARS PLpro yeast: SARS-CoV PLP inhibition in yeast; S. cerevisiae expressing SARS-CoV PLpro, growth rescue; Potency, µM (titrated, usually from 32.9 µM), for the others: at the top dose activity, positive = growth rescue, actives largely listed as activators; 330,000 compounds, 0.19% hits; AID 485353; calls by dose curve; also: potency is read from the fitted curve at half-maximal effect; 0% is about no effect; nearly all actives have a fitted effect of over 55% in size
Pf growth 96h: P. falciparum growth inhibition at 96 hour, primary screen for plastid delayed-death inhibitors; AID 504834; 320,000 compounds, 6.9% hits; Potency, µM (highest dose often 28.7 µM), for the others: top-dose activity change, negative = inhibition, actives largely listed as inhibitors; P. falciparum luciferase reporter growth, 96 h; also: potency is read from the fitted curve at half-maximal effect; % is scaled to controls: 0 for no effect and ±100 for the full control effect
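Two-generation exposure (96 h) targets delayed-death phenotype. Reporter parasites carrying integrated firefly luciferase, in red cells at 2% hematocrit and 0.05% parasitemia final, kept at 37 C, 5% CO2; luminescence loss indicates inhibition.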
HCV inh: inhibitors of hepatitis C virus infection; Huh7.5.1 HCVcc-Cre infection, luciferase reporter, 44 h; Potency, µM (doses to about 41.8 µM), for inactives: at the highest dose activity change, negative = inhibition, hits mostly inhibitors; 340,000 compounds, 3.4% hits; also: potency is read from the fitted curve at half-maximal effect; % is scaled to controls: 0 for no effect and ±100 for the full control effect
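Infectious HCV cell culture screen: compound-treated cells (1,000/well, pre-plated 4 h) are infected with HCVcc-Cre at roughly 0.5 moi and grown 44 h. Infection is quantified by luciferase signal after 15 min substrate incubation at room temperature.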
Sm TGR inh: inhibitors of Schistosoma mansoni thioredoxin glutathione reductase; Q962Y6; 360,000 compounds, 3% hits; Potency, µM (highest dose often 114 µM), without a hit: at the highest dose activity change, negative = inhibition, usual class: inhibitors; purified TGR, DTNB reduction, TNB absorbance 405 nm; also: potency is read from the fitted curve at half-maximal effect; % is scaled to controls: 0 for no effect and ±100 for the full control effect; nearly all actives have a fitted effect of over 60% in size
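First, TGR (20 nM dispensed) and NADPH were mixed with compound. Second, a 15 min room-temperature incubation followed. Third, further NADPH and then DTNB were added to start the reaction. Finally, TNB absorbance was monitored kinetically.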
Numbers without * were called inactive; u = inconclusive; x = not tested or not shown; [ ] = another dose, or the depositor's remark. Hits are enriched below; roughly 15% of the tested compounds scored in any of these assays. Unless noted, calls follow the shape of the dose curve; as a rule, active = well fitted curve in the direction sought with a large enough effect; inconclusive = small, poorly fitted or top-dose-only effect, or another doubt; inactive = no such curve, though single readings can be large; an effect the other way counts as inactive or inconclusive.

SMILES	HCMV inh	Pf growth 48h	SARS PLpro yeast	Pf growth 96h	HCV inh	Sm TGR inh
CCO[C@H]1OC(C(=O)NCc2nc3ccccc3[nH]2)=C[C@@H](c2csc3ccccc23)[C@@H]1CCCO	33	10µM*	0%	10µM*	1µM*	6%
Cc1ccc(NC(=O)C2CCN(S(=O)(=O)c3ccc4c(c3)CCCC(=O)N4)CC2)cc1N(C)C	-35	u	8%	u	-23%	-12%
COC(=O)[C@@H](NS(=O)(=O)c1cc(Br)ccc1Br)C(C)C	-17	x	x	x	x	x
CCOC(=O)c1c(C)[nH]c(C)c1S(=O)(=O)NCCCN1CCOCC1	23	12%	-3%	u	19%	-1%
CN(CCNC(=O)c1cc2c(=O)n(C)c3ccccc3c2n1C)Cc1ccccc1	44	x	7%	-14%	u	28µM*
CC(=O)c1ccc(-c2ccc(C(=O)NC3CCCCCC3)o2)cc1	-20	u	0%	u	10%	22µM*
CC(=O)NC12CC3CC(C1)CC(C(=O)OCC(=O)Nc1c(F)cccc1F)(C3)C2	-20	u	-2%	6.6µM*	7%	4%
COc1ccc(S(=O)(=O)NCC2CC3C=CC2C3)cc1OC (stereo unspecified)	1	0%	6%	80%	x	0%
O=C(CCCC(=O)N1CCN(c2ccccc2F)CC1)N1CCN(c2ccccc2F)CC1	-4	u	-9%	-12%	-1%	-23%
CN(CC1CCOCC1)C(=O)CC1C(=O)NCCN1Cc1cccc(F)c1 (stereo unspecified)	57	u	5%	84%	15%	u
COc1cc2ccccc2cc1C(=O)Nc1cccnc1	64	112%	-23%	x	32µM*	-2%
CCCNC(=O)C1CCN(S(=O)(=O)c2ccc3[nH]c(=O)ccc3c2)CC1	u	8%	1%	-10%	13%	55%
Nc1ncc2c(n1)-c1ccccc1CC2	u	3.7µM*	-5%	39%	3%	14%
CCOc1ccc(C(=O)Nc2ccc(-c3nc4cc(CC)ccc4o3)cc2)cc1	-74*	x	x	x	x	5%
CC(Oc1ccc(Br)cc1)C(=O)Nc1ccc(N2CCOCC2)cc1N1CCOCC1 (stereo unspecified)	-34	12µM*	-3%	10µM*	u	-7%
COc1ccc(CC(=O)OC(C)C(=O)NC2CCCCC2C)cc1 (stereo unspecified)	-5	u	-3%	20%	13%	-9%
O=S1(=O)N[C@H](Cc2ccccc2)COc2cc(N3CC[C@H](O)C3)ccc21	-4	x	x	x	x	x
CCC1CCCCN1S(=O)(=O)c1ccc(NC(=O)c2snnc2C)cc1 (stereo unspecified)	u	u	-2%	68%	u	4%
Cc1ccc(C2(c3noc(CN4CCC(c5ccncc5)CC4)n3)CCCC2)cc1	u	u	-1%	12µM*	10µM*	0%
O=C(Nc1ccc2oc(-c3ccccc3)nc2c1)c1ccco1	56	68%	-50%	u	u	-11%
Cc1ccc2oc(-c3ccc(Cl)c(NC(=O)c4cc5ccccc5o4)c3)nc2c1	70	x	x	x	x	6%
CCN(CC)CCNC(=S)Nc1ccc2nc(N3CCOCC3)cc(C)c2c1	-25	20%[0.00184 µM]	0%	-15%	u	0%
Cn1cc(CN(CCCN2CCOCC2)C(=S)Nc2cccc(Cl)c2)c2ccccc21	-78*	0%	-15%	u	8.9µM*	0%
CN(C)c1ccc(/C=N/NC(=O)c2ccc3c(c2)OCO3)cc1	-66*	41%	-3%	214%	-3%	-10%
CCC(C(=O)O)n1cnc2scc(-c3ccc(C)c(C)c3)c2c1=O (stereo unspecified)	-10	u	-6%	u	-4%	-3%
SMILES	HCMV inh	Pf growth 48h	SARS PLpro yeast	Pf growth 96h	HCV inh	Sm TGR inh
O=S(=O)([N-]c1nc2ccccc2nc1-[n+]1ccc(-c2ccncc2)cc1)c1ccccc1	115	u	0%	u	16%	3%
CCN(CC)S(=O)(=O)c1ccc2c(c1)N(CC(=O)N1CCN(c3ccc(Cl)cc3)CC1)C(=O)CO2	-9	x	x	x	x	0%
COC(=O)CCNC(=O)c1ccc2nc(Cc3ccc(OC)c(OC)c3)oc2c1	94	5%	36%	u	-19%	-1%
COc1ccc(NCc2cccn2-c2nnc(N3CCCCC3)s2)cc1OC	-8	x	x	x	x	45µM*
COc1cc(/C=C2\C(=N)N3N=C(S(C)(=O)=O)SC3=NC2=O)ccc1OC(=O)c1cccs1	2	u	3%	25%	-24%	-3%
CCC(C)OC(=O)/C(C#N)=C/c1ccc(-c2ccc(Br)cc2)o1 (stereo unspecified)	6	x	x	x	x	-1%
Cc1ccc(OCCOCCN2CCCCC2)c([N+](=O)[O-])c1	u	u	0%	-24%	12%	x
Cc1cc(=O)oc2c(C)c(OCC(=O)NCC3CCC(C(=O)O)CC3)ccc12 (stereo unspecified)	4	29%	8%	4%	16%	1%
CC12CCC(C(=O)N(CCCN3CCN(Cc4ccccc4)CC3)C1=O)C2(C)C (stereo unspecified)	-90*	2%	-1%	19%	2%	-3%[57.1 µM]
CCN(CC)CCNC1=NCCn2c1cc1cc(OC)ccc12	70	x	-6%	u	6.3µM*	-4%
O=C(c1ccccc1)N1CCN(C(=O)c2nn3c(C(F)(F)F)cc(-c4ccccc4)nc3c2Br)CC1	24	8.3µM*	1%	21%	u	1%
COc1ccc(C(c2nnnn2CC2CCCO2)N2CCN(c3cccc(C)c3C)CC2)cc1 (stereo unspecified)	8	9.3µM*	-1%	3%	-1%	1%
Cc1ccc(-c2cc(-c3ccccc3)no2)c(O)c1	3	u	8%	u	9%	0%
O=C(NC1CC1)C1=C[C@H](C2CCCCC2)C[C@H](OCCCCO)O1	-64*	-30%	4%	31%	12%	-5%
COc1ccccc1C(=O)Nc1ccc(S(=O)(=O)N2CCCCC2c2cccnc2)cc1 (stereo unspecified)	0	u	-1%	3.3µM*	u	-2%
Cc1cc(C)cc(NC(=O)C(NS(=O)(=O)c2cccc3nsnc23)c2ccccc2)c1 (stereo unspecified)	-1	x	x	x	x	-1%
NC(=O)C1CCN(c2nc(-c3cccc(Cl)c3)cs2)CC1	75	u	-15%	u	x	4%
COc1cccc(CN2CCNC(=O)C2CC(=O)NCCn2nc(C)cc2C)c1OC (stereo unspecified)	-11	-3%	-1%	u	5%	u
Cc1noc(C)c1S(=O)(=O)N1CCC(C(=O)N2CCN(Cc3ccc4c(c3)OCO4)CC2)CC1	-20	u	2%	5.9µM*	u	-17%
COc1cccc(-n2cc(C(=O)Nc3ccccc3C(N)=O)c3ccccc3c2=O)c1	-80*	x	x	x	x	4%
CCOc1ccc(CCNc2cc(C)nc3ncnn23)cc1OCC	-26	-3%	-22%	u	u	-4%
COc1cc(C2C(C#N)=C(N)N(c3sc4c(c3C#N)CCCC4)C3=C2C(=O)CC(C)(C)C3)cc(OC)c1OC (stereo unspecified)	x	u	2%	12µM*	7%	7%
